The test system of experiment [1] is PRMT1 (protein arginine N-methyltransferase 1). In words: small molecules binding arginine methyltransferase PRMT1 – biochemical, small-molecule microarray, 635 nm fluorescence, primary screen (AID 1088).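 Also: binding of Prmt1 protein to compounds spotted on small-molecule microarray slides.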 The following applies: higher = more signal.
Experiment [2] can be described thus: growth effects on S. cerevisiae YJM789 – YJM789 clinical isolate, OD600, 24 h, basal, primary screen (AID 1089).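 Also: growth of clinical yeast isolate S. cerevisiae YJM 789 seeded 1000 cells per well; test concentration not given here.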 The following applies: higher = more signal, called active from +8 up or from −8 down.
Experiment [3] in a line: S. pombe growth modifiers, basal conditions – strain 972, OD600, 24 h, no modulator, primary screen (AID 1090).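 Also: basal condition with compound alone and no growth modifier present; test concentration not given here.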 The following applies: S. pombe 972 growth, higher = more signal, called active from +8 up or from −8 down.
Experiment [4] in a line: budding yeast growth modifiers under rapamycin – strain BY4716, OD600, 96 h, primary screen (AID 1091). Also: test concentration not given here. The following applies: S. cerevisiae BY4716 + rapamycin, higher = more signal, called active from +8 up or from −8 down.
In experiment [5] the target is Torsin-1A-interacting protein 2 (Homo sapiens) (UniProt Q8NFQ8). In words: small molecules binding lysate-expressed LULL1 – cell lysate, human LULL1 lysate, 635/667 nm fluorescence, primary screen (AID 1092).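 Also: probe is lysate of COS7 cells overexpressing human LULL1; score merges per-feature 667 nm fluorescence with signal-to-noise.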 The conditions noted are these: small-molecule microarray, hLULL1 lysate binding, 635 nm fluorescence; higher = more signal.
The nature of experiment [6]: optical density change of DRC41 E. coli – strain DRC41, OD650, 24 h, E. coli filamentation project, primary screen (AID 1093).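 Also: MC1000 strain lacking acrAB efflux and sulA so SOS filamentation is blocked; test concentration not given here.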 The following applies: E. coli DRC41 growth, higher = more signal, called active from +8 up or from −8 down.
Experiment [7] can be described thus: probe aLefty2 binding to arrayed compounds – biochemical, biotinylated probe, 635/667 nm fluorescence, primary screen (AID 1094).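 Also: score merges spot fluorescence near 667 nm with spot signal-to-noise ratio.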 The following applies: small-molecule microarray, higher = more signal.
The subject of experiment [8] is Noggin (protein binding on small-molecule microarray). The experiment is described as follows: small molecules binding Noggin protein – biochemical, 635/667 nm fluorescence, primary screen (AID 1095).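 Also: score merges 667 nm feature fluorescence with signal to noise over triplicate slides.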 The following applies: 635 nm fluorescence, higher = more signal.
Experiment [9] has as its target Neurogenic locus notch homolog protein 3 (Homo sapiens) (UniProt Q9UM47). In words: small molecules binding NOTCH3 protein – biochemical, 635/667 nm fluorescence, primary screen (AID 1096). The conditions noted are these: small-molecule microarray, 635 nm fluorescence, higher = more signal.
The nature of experiment [10]: probe aEGFR binding to arrayed compounds – biochemical, biotinylated probe, 635/667 nm fluorescence, primary screen (AID 1097).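 Also: probe is a biotinylated anti-EGFR antibody binding compounds printed on slides; score combines fluorescence near 667 nm and signal to noise of each spot.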 The following applies: small-molecule microarray, higher = more signal.

The source made the active and inactive calls.

Chain of Torsin-1A-interacting protein 2 (Homo sapiens) (Q8NFQ8 whole entry, looked up): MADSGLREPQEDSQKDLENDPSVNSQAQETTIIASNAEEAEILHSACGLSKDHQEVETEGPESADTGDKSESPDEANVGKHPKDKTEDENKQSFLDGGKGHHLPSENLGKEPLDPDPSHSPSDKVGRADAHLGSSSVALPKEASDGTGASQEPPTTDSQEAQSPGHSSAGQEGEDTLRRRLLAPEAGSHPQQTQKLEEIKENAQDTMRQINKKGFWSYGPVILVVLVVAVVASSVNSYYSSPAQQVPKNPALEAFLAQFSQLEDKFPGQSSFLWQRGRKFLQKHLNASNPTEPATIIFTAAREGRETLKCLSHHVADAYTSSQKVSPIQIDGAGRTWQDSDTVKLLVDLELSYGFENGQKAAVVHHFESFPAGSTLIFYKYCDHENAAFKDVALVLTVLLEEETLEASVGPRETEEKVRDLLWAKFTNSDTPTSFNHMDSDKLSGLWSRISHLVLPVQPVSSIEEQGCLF
Chain of Neurogenic locus notch homolog protein 3 (Homo sapiens) (Q9UM47 whole entry, looked up): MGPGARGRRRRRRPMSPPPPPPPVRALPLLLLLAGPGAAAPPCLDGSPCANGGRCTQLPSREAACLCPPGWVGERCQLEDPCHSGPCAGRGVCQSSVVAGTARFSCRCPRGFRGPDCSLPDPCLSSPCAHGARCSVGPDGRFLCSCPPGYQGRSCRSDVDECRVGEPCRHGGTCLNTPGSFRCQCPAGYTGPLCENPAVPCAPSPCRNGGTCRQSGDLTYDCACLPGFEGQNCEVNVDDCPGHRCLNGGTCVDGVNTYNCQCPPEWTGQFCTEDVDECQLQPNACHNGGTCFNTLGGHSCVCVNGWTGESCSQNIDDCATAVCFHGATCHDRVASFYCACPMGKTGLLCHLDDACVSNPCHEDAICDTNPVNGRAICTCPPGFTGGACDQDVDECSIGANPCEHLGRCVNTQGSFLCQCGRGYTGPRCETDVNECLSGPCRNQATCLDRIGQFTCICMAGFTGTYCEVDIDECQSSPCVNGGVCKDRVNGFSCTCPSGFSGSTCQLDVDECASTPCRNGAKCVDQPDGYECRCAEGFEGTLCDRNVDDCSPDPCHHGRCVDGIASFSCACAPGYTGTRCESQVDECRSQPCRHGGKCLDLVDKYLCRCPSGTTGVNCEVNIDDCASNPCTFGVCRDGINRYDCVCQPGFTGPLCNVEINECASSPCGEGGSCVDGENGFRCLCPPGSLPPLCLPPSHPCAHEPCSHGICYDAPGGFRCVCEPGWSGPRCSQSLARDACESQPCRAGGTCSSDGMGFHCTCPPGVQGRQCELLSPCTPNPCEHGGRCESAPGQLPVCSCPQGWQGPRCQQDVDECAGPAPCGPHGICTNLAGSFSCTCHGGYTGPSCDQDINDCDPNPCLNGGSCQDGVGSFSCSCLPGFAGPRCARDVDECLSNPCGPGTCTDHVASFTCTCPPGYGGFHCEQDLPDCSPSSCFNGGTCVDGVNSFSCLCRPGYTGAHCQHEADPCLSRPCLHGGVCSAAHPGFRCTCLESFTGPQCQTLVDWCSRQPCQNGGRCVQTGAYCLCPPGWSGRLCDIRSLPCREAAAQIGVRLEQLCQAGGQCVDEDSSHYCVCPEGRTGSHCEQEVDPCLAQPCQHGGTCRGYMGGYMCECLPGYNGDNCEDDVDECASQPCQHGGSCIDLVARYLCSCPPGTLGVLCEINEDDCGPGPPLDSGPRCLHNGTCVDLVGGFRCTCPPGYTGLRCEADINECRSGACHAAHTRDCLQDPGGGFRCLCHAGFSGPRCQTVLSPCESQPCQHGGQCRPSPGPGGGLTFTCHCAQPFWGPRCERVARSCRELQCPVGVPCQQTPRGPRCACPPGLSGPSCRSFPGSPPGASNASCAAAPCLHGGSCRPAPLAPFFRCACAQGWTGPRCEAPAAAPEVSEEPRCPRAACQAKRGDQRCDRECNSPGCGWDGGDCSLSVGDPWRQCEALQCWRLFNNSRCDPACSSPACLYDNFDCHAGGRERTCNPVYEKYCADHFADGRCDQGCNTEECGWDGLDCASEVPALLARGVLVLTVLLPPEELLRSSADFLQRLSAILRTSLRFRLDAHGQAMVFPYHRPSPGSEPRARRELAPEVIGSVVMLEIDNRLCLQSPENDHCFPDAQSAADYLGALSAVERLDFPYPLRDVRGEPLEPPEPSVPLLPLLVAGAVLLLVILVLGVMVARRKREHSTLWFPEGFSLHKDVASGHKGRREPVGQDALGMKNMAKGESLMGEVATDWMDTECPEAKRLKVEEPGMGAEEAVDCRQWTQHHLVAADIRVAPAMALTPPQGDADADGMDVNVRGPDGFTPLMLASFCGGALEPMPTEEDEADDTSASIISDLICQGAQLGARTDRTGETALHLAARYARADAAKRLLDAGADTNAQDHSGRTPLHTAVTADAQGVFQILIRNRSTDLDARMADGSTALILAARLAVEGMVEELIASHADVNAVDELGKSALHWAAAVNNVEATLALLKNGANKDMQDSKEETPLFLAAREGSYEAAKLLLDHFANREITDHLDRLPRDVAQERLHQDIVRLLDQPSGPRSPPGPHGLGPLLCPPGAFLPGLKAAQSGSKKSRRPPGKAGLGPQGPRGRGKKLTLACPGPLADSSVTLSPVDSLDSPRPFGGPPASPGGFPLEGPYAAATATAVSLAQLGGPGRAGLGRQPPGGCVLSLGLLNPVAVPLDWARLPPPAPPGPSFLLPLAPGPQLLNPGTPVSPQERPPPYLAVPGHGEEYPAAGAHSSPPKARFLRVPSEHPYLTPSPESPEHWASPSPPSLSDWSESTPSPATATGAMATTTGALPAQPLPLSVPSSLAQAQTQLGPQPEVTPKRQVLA

Consider `CCCCCC1=C2CNC(CCC)(C(=O)OC)C=C2C(C)C1=O` (stereo not given), for which the composite z-score in experiment [1] was -0.523; in experiment [5], 2.13; in experiment [7], 0.0943; in [8], -0.236; in experiment [9], 0.358; in [10] it was 0.189. The z-score was 0.0131 (inactive) in experiment [2], 0.277 (inactive) in [3], 0.573 (inactive) in experiment [4] and -0.48 (inactive) in experiment [6].

For `COCCOC(=O)N1C(=O)[C@@]2(c3cc(C#CC4(O)CCCCCC4)ccc31)[C@H](c1ccc(O)cc1)N1[C@H](c3ccccc3)[C@H](c3ccccc3)OC(=O)[C@H]1[C@@H]2C(=O)Nc1nc2ccccc2s1`, the composite z-score in experiment [1] amounted to 1.35; in [5], 3.08; in [7], 1.04; in [8], 1.59; in experiment [9], 1.1; in experiment [10], 0.292. Moreover, the z-score in [2] was 0.861 (inactive); in experiment [3], -0.0153 (inactive); in experiment [4], 0.383 (inactive); in [6], -0.369 (inactive).

`CC(C)(C)C(=O)N[C@@H](c1ccc(Cl)cc1)[C@]1(C)C[C@H]1C1CCCCC1`: the composite z-score is 1.05 in experiment [1]; 3.61 in experiment [5]; 0.43 in experiment [7]; -0.486 in experiment [8]; 1.05 in experiment [9]; 0.106 in experiment [10]. Further, the z-score in experiment [2] is 0.553 (inactive); in experiment [3] it was 0.613 (inactive); in experiment [4], -0.104 (inactive); in experiment [6], -0.21 (inactive).

Consider `Cc1ccc(S[C@]2(C(=O)NC(C)C)CC(=O)N(Cc3ccccc3Cl)[C@@H]2c2ccc(CO)cc2I)cc1`, for which the composite z-score in experiment [1] was 1.14; in experiment [5] it was 1.81; in experiment [7] it was 0.0282; in [8] it was -0.28; in experiment [9], -0.317; in experiment [10], -0.287. In addition, the z-score in experiment [2] was -1.59 (inactive); in experiment [3], -1.98 (inactive); in experiment [4], 0.239 (inactive); in [6], 0.0987 (inactive).

With `COCCOC(=O)N1C(=O)[C@@]2(c3cc(C#CC4=CCCCC4)ccc31)[C@H](C(=O)N1CCc3cc(OC)c(OC)cc3C1)[C@H]1C(=O)O[C@H](c3ccccc3)[C@H](c3ccccc3)N1[C@@H]2c1ccc(OCCO)cc1`, the composite z-score in experiment [1] was 1.55; in experiment [5], 2.49; in experiment [7] it was -0.119; in experiment [8] it was 0.916; in [9], 1.09; in [10], -0.0357. Moreover, the z-score in experiment [2] is 1.34 (inactive); in experiment [3], 0.713 (inactive); in experiment [4] it was 3.16 (inactive); in experiment [6], -0.217 (inactive).

Take `CN(C)C(=O)[C@]1(Cc2ccccc2N=[N+]=[N-])N=C(c2ccc(OCCCO)cc2)O[C@@H]1c1ccccc1`: the composite z-score in experiment [1] was 1.39; in [5] it was 3.02; in experiment [7], 0.149; in experiment [8] it was 1.21; in [9] it was 0.905; in experiment [10] it was -0.0512. The z-score in experiment [2] was -0.958 (inactive); in [3], -2.29 (inactive); in experiment [4], -0.195 (inactive); in [6], 0.677 (inactive).

With `CC(C)C(CO)N1C(=O)[C@@H]2[C@H]3C(=O)OCC=C[C@H]3OC23C=CCN(C(C)C)C(=O)[C@@H]13` (stereo not given in full), the composite z-score in experiment [1] was 0.261; in experiment [5] it was 1.4; in [7], -0.273; in [8], 0.503; in [9], 0.51; in [10], -0.194. Besides, the z-score in experiment [2] is 0.58 (inactive); in experiment [3], 0.38 (inactive); in [4], 0.136 (inactive); in experiment [6], 1.99 (inactive).

On to `O=C1C2C=CC(C(O)c3c(F)cccc3Cl)N(Nc3ccccc3)C2C(=O)N1c1ccccc1` (stereo not given), for which the composite z-score in [1] was 1.56; in experiment [5], 3.43; in experiment [7], 0.0313; in [8], 0.461; in experiment [9], 1.04; in [10], -0.0251. The z-score was 0.269 (inactive) in experiment [2], 0.211 (inactive) in experiment [3], 0.395 (inactive) in experiment [4] and 0.063 (inactive) in [6].

For the compound `O=C1O[C@H](c2ccccc2)[C@H](c2ccccc2)N2[C@H]1[C@@H](C(=O)NC[C@H](O)c1ccccc1)[C@]1(C(=O)Nc3ccccc31)[C@H]2c1ccc(OCCO)cc1`, the composite z-score was 1.58 in experiment [1]; 2.39 in experiment [5]; -0.147 in experiment [7]; 0.234 in experiment [8]; 0.797 in experiment [9]; -0.0244 in [10]. In addition, the z-score is 2.12 (inactive) in [2], 1.93 (inactive) in experiment [3], 5.07 (inactive) in [4] and -0.965 (inactive) in experiment [6].

Regarding `CC(C)C[C@@H]1NC(=O)[C@H]2C[C@@H](C(=O)NCCCCCCN(C)C)[C@@H](c3ccc(O)cc3)N2C1=O`, the composite z-score in experiment [1] was 1.56; in [5], 3.1; in [7], 0.0829; in experiment [8], 0.248; in experiment [9] it was 1.14; in experiment [10], 0.122. Further, the z-score is -0.924 (inactive) in [2], -0.48 (inactive) in experiment [3], -0.734 (inactive) in experiment [4] and -0.613 (inactive) in experiment [6].

With `CCCCC(O)C1C=CC2C(=O)N(c3ccccc3)C(=O)C2N1Nc1ccccc1F` (stereo not given), the composite z-score in experiment [1] was 1.11; in experiment [5], 2.99; in experiment [7] it was 0.648; in experiment [8], -0.0787; in experiment [9], 0.818; in [10], 0.159. Also, the z-score in experiment [2] is -0.0377 (inactive); in [3], -0.579 (inactive); in [4], 1.03 (inactive); in [6], -0.825 (inactive).

As to `CCCC[C@@H]1C[C@H]1[C@@H](NC(=O)c1ccco1)c1ccc(C(=O)OC)cc1`, the composite z-score is 0.488 in experiment [1]; 1.93 in [5]; 0.0258 in experiment [7]; -1.2 in [8]; -0.64 in experiment [9]; -0.171 in experiment [10]. Moreover, the z-score in experiment [2] is -0.152 (inactive); in experiment [3] it was -1.61 (inactive); in [4], 0.06 (inactive); in [6], -1.53 (inactive).

Regarding `COCCOC(=O)N1C(=O)[C@@]2(c3ccccc31)[C@H](c1ccccc1OCCO)N1[C@H](c3ccccc3)[C@H](c3ccccc3)OC(=O)[C@H]1[C@@H]2C(=O)Nc1nc2ccccc2s1`, the composite z-score in experiment [1] was 1.56; in experiment [5], 2.25; in [7] it was -0.0285; in [8], 1.47; in [9], 1.09; in [10] it was -0.0244. For the same compound, the z-score in experiment [2] is 1.68 (inactive); in experiment [3], 0.981 (inactive); in experiment [4] it was 4.61 (inactive); in [6], 2.25 (inactive).

Turning to `CCCN1C(=O)[C@]2(CCS(=O)(=O)c3ccccc3)N=C(c3ccc(OCCCO)cc3)O[C@@H]2c2ccccc21`, the composite z-score was 1.54 in experiment [1]; 2.84 in experiment [5]; 0.106 in experiment [7]; 0.866 in experiment [8]; 1.09 in [9]; -0.0509 in [10]. The z-score was -0.559 (inactive) in experiment [2], -0.0812 (inactive) in [3], 2.82 (inactive) in experiment [4] and 1.97 (inactive) in experiment [6].

These data come from PubChem BioAssay.
